# Data taken from PubChem BioAssay (NCATS).
# Several values for one entry are separate records, joined by “and”; a condition that tells them apart may be missing. Equal entries are not always repeated. Inconclusive results are not listed. A structure can be active in one record and inactive in another. Activity calls are given as the source filed them. Unless noted, calls come from the whole dose curve.
# Key:
# [1] = target: Glucocorticoid receptor (Homo sapiens) (UniProt P04150); assay: qHTS assay for small molecule agonists of glucocorticoid receptor signaling (AID 588532; active = well fitted curve in the direction sought with a large enough effect in the signal ratio, with a control signal flat; the % refers to the signal ratio;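 note: 100% = dexamethasone at 0.1 µM and 0% = DMSO only wells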); conditions: HeLa MMTV-bla, beta-lactamase ratio, agonist, 18 h; activation: stronger effect = higher value, percent of dexamethasone control, DMSO zero
# In short: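 Titration series, up to 92 uM, applied to GRE-bla HeLa cells for 18 h at 37 C. Detection by CCF4 FRET substrate after 2 h at RT.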
# [2] = target: Glucocorticoid receptor (Homo sapiens) (UniProt P04150); assay: qHTS assay for small molecule antagonists of glucocorticoid receptor signaling (AID 588533; active = well fitted inhibition curve with a large enough effect in the signal ratio, with a control signal flat, not every such curve was filed as active; the % refers to the signal ratio;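 note: cells stimulated with 2 nM dexamethasone as agonist; % is set by controls: 0 for no effect and ±100 for the full control effect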)
# In short: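 Antagonist-mode qHTS: compound titrations added to GRE-bla HeLa cells, then dexamethasone 2 nM final; 18 h, 37 C. CCF4 FRET fluorescence normalized to dexamethasone and DMSO; IC50 from Hill fit.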
# [3] = target: Peroxisome proliferator-activated receptor delta (Homo sapiens) (UniProt Q03181); assay: qHTS assay for small molecule agonists of peroxisome proliferator-activated receptor delta signaling (AID 588534);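 note: 0% = DMSO basal wells and 100% = positive control agonist at 10 µM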
# In short: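 Titration series tested in agonist mode on beta-lactamase reporter cells; 18 hrs at 37 C after a 5 hr pre-incubation. Readout: CCF4 fluorescence, 2 hrs RT. Hill equation gives EC50 and maximal response.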
# [4] = qHTS assay for small molecule antagonists of peroxisome proliferator-activated receptor delta signaling (AID 588535; active = well fitted inhibition curve with a large enough effect in the signal ratio, with a control signal flat, not every such curve was filed as active; the % refers to the signal ratio;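 for max response: cells co-treated with a PPAR-delta agonist as stimulator during compound exposure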); conditions: HEK293T PPARd-UAS-bla, beta-lactamase FRET ratio, 18 h; 460 nm channel
# In short: (§1)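 Compounds tested in titration on PPAR-delta-UAS-bla HEK293T cells grown in charcoal/dextran-stripped serum (2%); beta-lactamase activity read via CCF4 emission at 460 and 530 nm.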
# [5] = target: Peroxisome proliferator-activated receptor delta (Homo sapiens) (UniProt Q03181); assay: as above
# In short: as §1
# [6] = target: Peroxisome proliferator-activated receptor gamma (Homo sapiens) (UniProt P37231); assay: qHTS assay for small molecule agonists of peroxisome proliferator-activated receptor gamma signaling (AID 588536; active = well fitted curve in the direction sought with a large enough effect in the signal ratio, with a control signal flat, not every such curve was filed as active; the % refers to the signal ratio;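 note: 0% = DMSO basal wells and 100% = rosiglitazone at 2 µM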)
# In short: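 This is an agonist-mode beta-lactamase reporter assay in HEK293 PPAR-gamma-UAS-bla cells with 1% charcoal/dextran FBS. Compound titrations ran 16 h at 37 C before CCF4 detection. EC50 and efficacy are Hill fits scaled to 2 uM rosiglitazone (100%) and DMSO basal.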
# [7] = target: Vitamin D3 receptor (Homo sapiens) (UniProt P11473); assay: qHTS assay for small molecule antagonists of vitamin D receptor signaling (AID 588541);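 note: receptor activated by calcitriol during compound treatment; series mostly up to about 77 µM; % is set by controls: 0 for no effect and ±100 for the full control effect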
# In short: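 VDR-UAS-bla HEK293T cells (2000/well, 2% charcoal-stripped FBS) were treated with titrated compounds plus 1-alpha,25-dihydroxyvitamin D3 (50 nM or 3 nM final) for 16 h at 37 C. CCF4 beta-lactamase fluorescence was read; Hill fits gave IC50.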
# [8] = target: Vitamin D3 receptor (Homo sapiens) (UniProt P11473); assay: qHTS assay for small molecule agonists of vitamin D receptor signaling (AID 588543);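 note: 0% = DMSO basal and 100% = reference agonist control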
# In short: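 VDR-UAS-bla HEK293T cells, 2000/well, 2% charcoal-stripped FBS; compound titration 16 h at 37 C; CCF4 beta-lactamase ratio read. Normalized to 50 nM 1-alpha,25-dihydroxyvitamin D3 (100%) and DMSO; Hill fit gives EC50, efficacy.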
# [9] = target: Thyroid hormone receptor beta (Homo sapiens) (UniProt P10828); assay: qHTS assay for small molecule agonists of thyroid hormone receptor beta signaling (AID 588545);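 note: 0% = DMSO only and 100% = 10 nM T3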
# In short: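 TR-UAS-bla-GripTite HEK 293 cells in medium with 2% charcoal/dextran FBS, 0.1 mM NEAA and 1 mM sodium pyruvate were treated with titrated compounds for 18 hrs at 37 C. Beta-lactamase reporter was read with CCF4 dye (ex 405, em 460/530 nm); EC50 from Hill fits.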
# [10] = qHTS assay for small molecule antagonists of retinoid X receptor alpha signaling (AID 588546; active = well fitted inhibition curve with a large enough effect in the signal ratio, with a control signal flat, not every such curve was filed as active; the % refers to the signal ratio;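 note: cells stimulated with 9-cis-retinoic acid as agonist; % is set by controls: 0 for no effect and ±100 for the full control effect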); conditions: HEK293T RXRa-UAS-bla, beta-lactamase ratio, antagonist mode; measured here: W530 green channel, cytotoxicity proxy
# In short: (§2)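 Beta-lactamase reporter inhibition, read as CCF4 fluorescence ratio (ex 405, em 460/530 nm) after 2 h at RT. HEK293T UAS-bla cells, 2500/well, were stimulated with 9-cis-RA at 500 or 100 nM final alongside test compound for 18 h at 37 C.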
# [11] = target: Retinoic acid receptor RXR-alpha (Homo sapiens) (UniProt P19793); assay: as above; conditions: HEK293T RXRa-UAS-bla, beta-lactamase ratio, antagonist mode
# In short: as §2
# [12] = target: Thyroid hormone receptor beta (Homo sapiens) (UniProt P10828); assay: qHTS assay for small molecule antagonists of thyroid hormone receptor beta signaling (AID 588547; active = well fitted inhibition curve with a large enough effect in the signal ratio, with a control signal flat, not every such curve was filed as active; the % refers to the signal ratio;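 note: cells stimulated with 0.4 nM T3 agonist during compound exposure; series mostly up to about 77 µM; % is set by controls: 0 for no effect and ±100 for the full control effect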); conditions: TR-UAS-bla HEK293, beta-lactamase ratio, antagonist mode, 18 h
# In short: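 TR-UAS-bla GripTite HEK293 cells in 2% charcoal/dextran FBS medium were preincubated 4 h at 37 C, given compound (0.59 nM to 92 uM) plus 0.4 nM T3 (final) for 18 h, then CCF4 for 2 h at RT; Hill fit gave IC50.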
# [13] = qHTS assay for small molecule agonists of the antioxidant response element (ARE) signaling pathway (AID 651741; active = well fitted activation curve with a large enough effect in the signal ratio; the % refers to the signal ratio; note: potency is the fitted concentration of half-maximal effect)
# In short: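 Beta-lactamase reporter expression driven by the antioxidant response element in HepG2 cells was detected by fluorescence with LiveBLAzer B/G FRET substrate (2 h, room temperature) following 16 h compound treatment at 37 C.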
# [14] = qHTS assay for small molecule activators of the p53 signaling pathway (AID 651743; active = well fitted activation curve with a large enough effect in the signal ratio, not every such curve was filed as active; the % refers to the signal ratio; note: series mostly up to about 92 µM; % of control where 0% means no effect); conditions: HCT-116 p53RE-bla, beta-lactamase FRET ratio, 16 h; activation: stronger effect = higher value
# In short: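 Here HCT-116 cells with an integrated p53-responsive beta-lactamase gene were incubated with compounds (16 hours, 37 C) after a 5-hour plating period; beta-lactamase activity was detected as fluorescence intensity via B/G FRET substrate.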
# [15] = qHTS assay for small molecule activators of the nuclear factor-kappa B (NF-kB) signaling pathway (AID 651749; active = well fitted activation curve with a large enough effect in the signal ratio; the % refers to the signal ratio; note: series mostly up to about 77 µM; % of control where 0% means no effect); conditions: NF-kB-bla ME-180 cells, beta-lactamase FRET ratio, 16 h; activation: stronger effect = higher value
# In short: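 Beta-lactamase reporter expression, controlled by NF-kB response elements in ME-180 cells, was quantified fluorometrically via FRET disruption; cells at 2,000/well had been incubated with 23 nL test compound for 16 hr.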
# [16] = qHTS assay for environmental chemicals that activate the Aryl hydrocarbon Receptor (AhR) signaling pathway (AID 651777; active = well fitted curve in the direction sought with a large enough effect; an effect the other way counts as inactive or inconclusive; note: % of control where 0% means no effect; nearly all actives have a fitted effect of over 15% in size); conditions: 1A2-DRE human hepatoma cells, luciferase, 24 h; activation: stronger effect = higher value
# In short: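 Concentration–response screening used 1,200 1A2-DRE cells per well, 24 hr compound exposure (37 C, 5% CO2), and One-Glo luminescence as the AhR-driven CYP1A2 reporter signal.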
# [17] = target: Peroxisome proliferator-activated receptor alpha (Homo sapiens) (UniProt Q07869); assay: qHTS assay for small molecule agonists of the peroxisome proliferator-activated receptor alpha (PPARalpha) signaling pathway (AID 651778; active = well fitted curve in the direction sought with a large enough effect; an effect the other way counts as inactive or inconclusive; note: % of control where 0% means no effect); conditions: PathHunter PPARalpha complementation, chemiluminescence, 6 h; max response: stronger effect = higher value
# In short: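 Cells plated at 2,000/well and held overnight at 37 C, 5% CO2, then compound added by pin tool for 6 hr; after PathHunter detection reagent and 60 min at room temperature, chemiluminescence from enzyme complementation was read.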
# [18] = qHTS assay for small molecule agonists of the antioxidant response element (ARE) signaling pathway measured by Nrf2-dependant transcriptional activity - cell viability counter screen (AID 720653; active = well fitted curve in the direction sought with a large enough effect in the repeat runs; an effect the other way counts as inactive or inconclusive; note: % is set by controls: 0 for no effect and ±100 for the full control effect); conditions: ARE-bla HepG2 viability, CellTiter-Glo ATP luminescence, 16 h; max response: stronger effect = lower value
# In short: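 ARE-bla HepG2 cells (2,000/well) rested 5 hrs at 37C/5% CO2, then exposed to compounds in DMSO for 16 hrs. Viability was read in the same wells as intracellular ATP by luminescence, 30 min at room temperature after reagent addition.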
# [19] = qHTS assay for cell viability of HEK293 cells (AID 743288; active = well fitted curve in the direction sought with a large enough effect; an effect the other way counts as inactive or inconclusive; note: % is set by controls: 0 for no effect and ±100 for the full control effect; nearly all actives have a fitted effect of over 50% in size); conditions: ATP luminescence (CellTiter-Glo), 18 h; max response: stronger effect = lower value
# In short: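 Steps: plate 2,000 parental HEK293 cells per well; incubate ≥5 h, 37 C; add compounds in DMSO; incubate 18 h, 37 C; add CellTiter-Glo; wait 30 min at room temperature; read luminescence.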
# [20] = qHTS assay for cell viability of the p53RE-bla HCT-116 cell line (AID 743292; active = well fitted curve in the direction sought with a large enough effect; an effect the other way counts as inactive or inconclusive; note: % is set by controls: 0 for no effect and ±100 for the full control effect; nearly all actives have a fitted effect of over 55% in size)
# In short: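 Compound-exposed HCT-116 (p53RE-bla) cells, 4,000 per well, were kept 16 h at 37 C following a 5 h preincubation. Cell number was estimated from total ATP by CellTiter-Glo luminescence read after 30 min at room temperature.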
# [21] = target: Nuclear receptor subfamily 1 group I member 2 (Rattus norvegicus) (UniProt Q9R1A7); assay: qHTS assay for small molecule activators of the rat pregnane X receptor (rPXR) signaling pathway (AID 651751; call rule not given here; note: 0% is about no effect); conditions: rPXR reporter cells, luciferase (One-Glo), 24 h
# [22] = qHTS assay for small molecule agonists of retinoid X receptor alpha signaling (AID 588544); conditions: HEK293T RXRa-UAS-bla, beta-lactamase reporter, 18 h; 530 nm emission; note: potency is the fitted concentration of half-maximal effect;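 for activation: 0% = DMSO basal wells and 100% = reference agonist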
# [23] = target: Retinoic acid receptor RXR-alpha (Homo sapiens) (UniProt P19793); assay: as above
# [24] = qHTS assay for small molecule agonists of the antioxidant response element (ARE) signaling pathway measured by Nrf2-dependant transcriptional activity (AID 720636; active = well fitted curve in the direction sought with a large enough effect in the repeat runs; an effect the other way counts as inactive or inconclusive; note: potency is the fitted concentration of half-maximal effect; for activation: % of control where 0% means no effect)
# In short: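 Attachment 6 hr at 37 C, then compound versus DMSO vehicle for 16 hr in ARE-luc HepG2 cells (1% dialyzed FBS); luminescence recorded 30 min after ONE-Glo addition at room temperature.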
# Chain of Vitamin D3 receptor (Homo sapiens) (P11473 whole entry, looked up): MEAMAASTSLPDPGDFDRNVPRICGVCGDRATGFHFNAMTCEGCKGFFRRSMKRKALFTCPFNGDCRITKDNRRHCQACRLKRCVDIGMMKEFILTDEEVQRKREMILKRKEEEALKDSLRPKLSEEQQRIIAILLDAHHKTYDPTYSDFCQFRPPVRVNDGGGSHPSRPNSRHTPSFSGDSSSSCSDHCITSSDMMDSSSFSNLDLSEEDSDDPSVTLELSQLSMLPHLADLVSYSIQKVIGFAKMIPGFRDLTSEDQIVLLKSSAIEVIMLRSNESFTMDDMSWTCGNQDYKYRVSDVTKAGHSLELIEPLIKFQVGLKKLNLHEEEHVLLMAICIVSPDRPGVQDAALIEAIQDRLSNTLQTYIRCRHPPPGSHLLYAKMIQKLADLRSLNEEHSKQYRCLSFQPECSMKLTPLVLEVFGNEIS
# Chain of Retinoic acid receptor RXR-alpha (Homo sapiens) (P19793 whole entry, looked up): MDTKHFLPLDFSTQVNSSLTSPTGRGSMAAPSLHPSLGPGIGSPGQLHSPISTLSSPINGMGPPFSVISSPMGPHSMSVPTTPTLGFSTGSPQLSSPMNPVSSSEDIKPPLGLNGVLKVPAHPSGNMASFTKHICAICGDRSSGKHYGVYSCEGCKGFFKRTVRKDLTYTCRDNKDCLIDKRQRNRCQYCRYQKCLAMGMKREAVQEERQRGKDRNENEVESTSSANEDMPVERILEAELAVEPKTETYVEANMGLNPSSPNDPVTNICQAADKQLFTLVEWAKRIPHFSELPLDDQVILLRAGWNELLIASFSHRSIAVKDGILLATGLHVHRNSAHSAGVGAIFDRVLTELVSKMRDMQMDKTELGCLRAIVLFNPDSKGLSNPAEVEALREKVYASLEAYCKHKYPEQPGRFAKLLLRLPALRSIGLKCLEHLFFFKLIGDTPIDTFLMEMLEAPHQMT
# Chain of Thyroid hormone receptor beta (Homo sapiens) (P10828 whole entry, looked up): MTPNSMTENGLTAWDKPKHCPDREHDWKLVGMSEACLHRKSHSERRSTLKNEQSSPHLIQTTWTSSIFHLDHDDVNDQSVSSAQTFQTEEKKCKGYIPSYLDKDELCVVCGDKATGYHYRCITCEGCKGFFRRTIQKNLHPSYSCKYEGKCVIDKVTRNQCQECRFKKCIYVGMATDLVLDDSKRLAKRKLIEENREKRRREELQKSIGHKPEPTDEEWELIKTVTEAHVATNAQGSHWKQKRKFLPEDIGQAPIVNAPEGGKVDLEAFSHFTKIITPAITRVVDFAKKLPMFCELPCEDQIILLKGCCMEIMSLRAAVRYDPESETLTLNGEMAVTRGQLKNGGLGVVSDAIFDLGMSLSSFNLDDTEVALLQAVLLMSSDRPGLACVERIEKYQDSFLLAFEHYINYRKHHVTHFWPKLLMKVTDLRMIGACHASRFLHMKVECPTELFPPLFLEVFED
# Chain of Glucocorticoid receptor (Homo sapiens) (P04150 whole entry, looked up): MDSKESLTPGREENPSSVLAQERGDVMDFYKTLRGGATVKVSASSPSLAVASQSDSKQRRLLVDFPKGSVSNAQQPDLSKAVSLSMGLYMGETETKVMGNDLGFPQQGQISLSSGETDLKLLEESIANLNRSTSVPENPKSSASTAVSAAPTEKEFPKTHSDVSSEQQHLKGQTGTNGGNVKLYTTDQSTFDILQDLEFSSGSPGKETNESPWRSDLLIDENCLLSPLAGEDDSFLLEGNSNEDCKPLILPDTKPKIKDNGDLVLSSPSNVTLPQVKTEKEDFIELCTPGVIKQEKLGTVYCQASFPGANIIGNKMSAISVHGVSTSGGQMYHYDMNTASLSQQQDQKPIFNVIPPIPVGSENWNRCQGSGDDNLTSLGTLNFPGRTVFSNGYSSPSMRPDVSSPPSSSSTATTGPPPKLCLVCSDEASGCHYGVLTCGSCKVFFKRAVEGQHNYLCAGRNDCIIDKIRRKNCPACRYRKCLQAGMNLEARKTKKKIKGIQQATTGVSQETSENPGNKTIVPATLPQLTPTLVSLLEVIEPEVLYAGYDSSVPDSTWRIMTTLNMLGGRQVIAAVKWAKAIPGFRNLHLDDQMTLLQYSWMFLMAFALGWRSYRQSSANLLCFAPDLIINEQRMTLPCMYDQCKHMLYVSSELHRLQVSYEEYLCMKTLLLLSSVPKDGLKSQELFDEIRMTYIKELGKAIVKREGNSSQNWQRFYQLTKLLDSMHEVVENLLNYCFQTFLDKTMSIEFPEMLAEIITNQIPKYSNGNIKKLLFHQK
# Chain of Peroxisome proliferator-activated receptor delta (Homo sapiens) (Q03181 whole entry, looked up): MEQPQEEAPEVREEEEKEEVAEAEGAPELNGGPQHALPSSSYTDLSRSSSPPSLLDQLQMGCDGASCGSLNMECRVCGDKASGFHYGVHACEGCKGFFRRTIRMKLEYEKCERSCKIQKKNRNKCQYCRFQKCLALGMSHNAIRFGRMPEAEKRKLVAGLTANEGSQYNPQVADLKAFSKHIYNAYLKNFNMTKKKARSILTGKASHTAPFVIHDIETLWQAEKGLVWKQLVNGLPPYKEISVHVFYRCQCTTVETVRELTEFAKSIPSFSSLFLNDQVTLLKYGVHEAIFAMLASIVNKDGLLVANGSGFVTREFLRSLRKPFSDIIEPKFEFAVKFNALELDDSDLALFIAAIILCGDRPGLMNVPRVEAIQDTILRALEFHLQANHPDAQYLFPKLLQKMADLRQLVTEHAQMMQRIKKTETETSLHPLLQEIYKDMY
# Chain of Peroxisome proliferator-activated receptor alpha (Homo sapiens) (Q07869 whole entry, looked up): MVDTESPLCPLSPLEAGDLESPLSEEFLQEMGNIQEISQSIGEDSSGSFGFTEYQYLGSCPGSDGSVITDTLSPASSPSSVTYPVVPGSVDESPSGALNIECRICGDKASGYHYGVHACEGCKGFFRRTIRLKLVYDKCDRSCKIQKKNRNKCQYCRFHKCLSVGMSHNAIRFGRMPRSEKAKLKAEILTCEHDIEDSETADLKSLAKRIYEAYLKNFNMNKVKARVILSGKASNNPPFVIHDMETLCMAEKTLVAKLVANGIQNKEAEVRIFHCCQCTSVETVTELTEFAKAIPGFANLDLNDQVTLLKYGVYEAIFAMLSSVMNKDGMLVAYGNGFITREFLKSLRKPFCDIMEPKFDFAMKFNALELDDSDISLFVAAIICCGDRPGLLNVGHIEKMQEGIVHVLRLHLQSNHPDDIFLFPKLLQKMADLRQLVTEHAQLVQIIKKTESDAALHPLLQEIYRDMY
# Chain of Peroxisome proliferator-activated receptor gamma (Homo sapiens) (P37231 whole entry, looked up): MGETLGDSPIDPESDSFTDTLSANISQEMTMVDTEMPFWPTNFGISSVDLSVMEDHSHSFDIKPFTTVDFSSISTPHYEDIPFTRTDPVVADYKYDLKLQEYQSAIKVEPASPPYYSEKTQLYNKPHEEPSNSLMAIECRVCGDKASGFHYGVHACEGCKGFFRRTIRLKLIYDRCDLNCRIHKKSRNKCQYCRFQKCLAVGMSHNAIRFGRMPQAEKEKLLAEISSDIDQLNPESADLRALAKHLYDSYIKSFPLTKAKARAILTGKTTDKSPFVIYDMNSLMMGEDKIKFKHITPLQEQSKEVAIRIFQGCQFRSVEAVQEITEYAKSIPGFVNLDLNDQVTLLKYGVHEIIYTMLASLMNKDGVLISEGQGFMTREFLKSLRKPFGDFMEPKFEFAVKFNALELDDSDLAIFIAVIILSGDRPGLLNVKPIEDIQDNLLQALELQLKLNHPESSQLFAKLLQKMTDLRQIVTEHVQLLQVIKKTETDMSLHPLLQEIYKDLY
# Chain of Nuclear receptor subfamily 1 group I member 2 (Rattus norvegicus) (Q9R1A7 whole entry, looked up): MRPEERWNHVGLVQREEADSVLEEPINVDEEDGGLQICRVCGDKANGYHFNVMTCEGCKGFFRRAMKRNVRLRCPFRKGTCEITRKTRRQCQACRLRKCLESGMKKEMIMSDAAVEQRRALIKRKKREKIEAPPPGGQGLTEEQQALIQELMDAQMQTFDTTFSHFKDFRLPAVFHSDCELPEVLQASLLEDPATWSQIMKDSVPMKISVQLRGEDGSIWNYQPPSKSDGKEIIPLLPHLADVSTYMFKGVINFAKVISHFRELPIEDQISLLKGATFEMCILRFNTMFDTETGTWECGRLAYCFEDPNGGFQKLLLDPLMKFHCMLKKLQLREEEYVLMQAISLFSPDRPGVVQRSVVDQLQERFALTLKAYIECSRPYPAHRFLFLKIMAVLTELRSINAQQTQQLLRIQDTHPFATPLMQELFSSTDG
compound,measurement,setting,value
O=[N+]([O-])c1ccc(Oc2ccc(Cl)cc2Cl)cc1,activation,[1],-3.5% (inactive)
same,Potency,[2],inactive
same,outcome,[3],inactive
same,max response,[4],-2.51%
same,Potency,[5],inactive
same,Potency,[6],inactive
same,Potency,[7],inactive
same,outcome,[8],inactive
same,Potency,[9],inactive
same,max response,[10],-7.09%
same,max response,[11],5.62% (inactive)
same,activity change % (negative = inhibition),[12],-8.47% (inactive)
same,Potency,[13],48.6 µM (active)
same,activation,[14],-0.909% (inactive)
same,activation,[15],-1.65% (inactive)
same,activation,[16],0.167% (inactive)
same,max response,[17],5% (inactive)
same,max response,[18],-3.33% (inactive)
same,max response,[19],-5.28% (inactive)
same,Potency,[20],inactive
same,max response,[21],6.97% (inactive)
S=C([S-])NCCNC(=S)[S-].S=C([S-])NCCNC(=S)[S-].[Mn+2].[Zn+2],activation,[1],13.6% (inactive)
same,Potency,[7],inactive
S=C([S-])NCCNC(=S)[S-].[Zn+2],activation,[1],4.35% (inactive)
same,Potency,[7],inactive
same,max response,[22],2.58%
same,Potency,[23],inactive
same,max response,[10],-2.08% and 15.4%
same,max response,[11],15.4% (inactive) and -59.9% (inactive)
same,Potency,[13],21.7 µM (active) and 27.3 µM (active)
same,Potency,[24],inactive and 68.6 µM (active)
N#Cc1c[nH]cc1-c1cccc2c1OC(F)(F)O2,activation,[1],-6.3% (inactive)
same,outcome,[3],inactive
same,outcome,[8],inactive
same,max response,[22],-13.3%
same,Potency,[23],2.24 µM (active)
same,Potency,[9],inactive
same,activation,[15],-3.39% (inactive)
same,max response,[17],-0.738% (inactive)
same,Potency,[24],inactive
same,max response,[18],-6.59% (inactive)
same,max response,[19],-14.2% (inactive)
same,Potency,[20],inactive
CC(C)S,outcome,[3],inactive
